High-throughput results as filed in PubChem BioAssay.
In the library only some 19% were active in any assay of this set; here they are far more common.
DT40 TDP1 CPT: growth inhibition of DT40 Tdp1-/-;hTDP1 cells with camptothecin (screen for TDP1 inhibitors). chicken DT40 Tdp1-/-;hTDP1 cells + 20 nM CPT, ATP luminescence, 48 h. Potency, µM (doses to about 46.2 µM), without a hit: top-dose activity change, negative = growth inhibition, usual class: inhibitors. actives 12% (n = 420,000). AID 686979; further: potency means the concentration at half of the fitted maximal effect; nearly all actives have a fitted effect of over 55% in size
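Chicken DT40 Tdp1-/- cells stably complemented with human TDP1 were seeded at 400 cells/well in medium containing 20 nM camptothecin, exposed to pin-transferred compounds, and grown at 37 °C for at least 48 hr. Viability was read as ATP luminescence.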
ELG1 DNA repair: inhibitors of ELG1-dependent DNA repair in HEK293T cells; HEK293T ELG1-luciferase reporter, luminescence, 16 h; DNA damage induced by 5-fluorouridine; Potency, µM (doses to about 46.1 µM), for inactives: at the highest dose activity change, negative = inhibition, usual class: inhibitors; actives 2.3% (n = 330,000); AID 504467; further: potency means the concentration at half of the fitted maximal effect; nearly all actives have a fitted effect of over 55% in size
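Quantitative HTS, concentration-response format. 2,000 cells/well co-treated with 5-fluorouridine and compound, 16 hr in 5% CO2 at 37 °C; ONE-Glo luminescence read after 30 min.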
IL1B secr inh: inhibitors of inflammasome signaling (IL-1 beta secretion) | THP-1 LPS/ATP IL-1B secretion, AlphaLISA, 16 h; hits give low values | activity change, % at 57.5 µM | actives 4.7% (n = 360,000) | AID 743279; in the data active means activity change below about -50%; inconclusive means mostly about -30% to -49%
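Secreted IL-1B measured by AlphaLISA bead assay after 16 h compound exposure of THP-1 cells; compounds (final up to 57.5 uM) added 1 h before LPS (250 ng/mL) and ATP (1.25 mM) stimulation; lower signal means less secretion.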
HT1080 IDH1KD tx: kills HT-1080 cells with IDH1 knockdown. Potency, µM (doses to about 46.1 µM), without a hit: at the top dose activity, negative = toxicity, usual class: cytotoxic. HT-1080 IDH1 knockdown viability, ATP luminescence, 48 h. actives 2% (n = 360,000);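 further: potency means the concentration at half of the fitted maximal effect; 0% = DMSO wells and -100% = cell-free medium wells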
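After a 2 h attachment period, IDH1KD HT-1080 cells took pin-transferred compound for 48 h at 37 °C; ATP-based luminescence after 10 min room-temperature reagent incubation reported viability.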
DT40 TDP1 no CPT: qHTS for Inhibitors of human tyrosyl-DNA phosphodiesterase 1 (TDP1): qHTS in cells in absence of CPT; DT40 Tdp1-/- hTDP1 cells, no CPT, ATP luminescence, 48 h; Potency, µM (top dose mostly 46.2 µM), inactives show at the highest dose activity change, negative = growth inhibition, hits mostly inhibitors; actives 15% (n = 420,000); AID 686978, 2013; further: potency means the concentration at half of the fitted maximal effect; nearly all actives have a fitted effect of over 55% in size
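Luminescent ATP content (CellTiter-Glo) served as the growth readout. Knockout chicken DT40 cells expressing human TDP1 were exposed to compounds without camptothecin for a minimum 48 hr at 37 °C.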
HT1080-NT tox: kills 2HG-producing HT-1080-NT fibrosarcoma cells; Potency, µM (titrated, usually from 46.1 µM), for the others: at the highest dose activity, negative = less viability, actives largely listed as cytotoxic; actives 1.6% (n = 360,000); HT-1080-NT fibrosarcoma viability, CellTiter-Glo ATP luminescence, 48 h;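 further: NT is the 2HG producing partner of a matched IDH1 knockdown line; potency means the concentration at half of the fitted maximal effect; 0% = DMSO-treated cells and -100% = media-only wells without cells; nearly all actives have a fitted effect of over 55% in size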
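HT-1080-NT fibrosarcoma cells (2HG-overproducing), 750 cells/well in RPMI with 5% FBS, dosed after 2 h and incubated 48 h at 37C. CellTiter-Glo luminescence normalized to DMSO and no-cell wells; concentration-response curves fitted and classed.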
Numbers without * were called inactive; ? = inconclusive; · = no result shown; [ ] = remark or other dose. Unless noted, the call rests on the fitted dose curve; in most records, active means well fitted curve in the direction sought with a large enough effect; inconclusive means small, poorly fitted or top-dose-only effect, or another doubt; inactive means no such curve, though single readings can be large; an effect the other way counts as inactive or inconclusive. Unless noted, on the % scale 0 is the no-effect control and ±100 the full control effect.

SMILES | DT40 TDP1 CPT | ELG1 DNA repair | IL1B secr inh | HT1080 IDH1KD tx | DT40 TDP1 no CPT | HT1080-NT tox
Cc1nnc(NC(=O)c2nc(S(=O)(=O)Cc3ccccc3)ncc2Cl)s1 | 9.2µM* | ? | -103* | 21µM* | 12µM* | 15µM*
CC(=O)N1CCN(C(=O)CN2C(=O)NC(C)(c3ccc4ccccc4c3)C2=O)CC1 (centres undefined) | -17% | 4% | -2 | -5% | ? | 0%
Cc1c(C)n(C)c2ccc(C(=O)NCCCN3CCN(c4ccccc4F)CC3)cc12 | 9.2µM* | ? | -1 | ? | ? | ?
COc1ccc(OC)c(/C=C/c2c([N+](=O)[O-])c(=O)n(C)c(=O)n2C)c1 | 13% | ? | -6 | -19% | -11% | -26%
O=C(Nc1cc2c(cc1C(=O)c1ccccc1Cl)OCCO2)c1ccccc1 | -12% | · | · | · | -10% | ·
CCc1ccc(NC(=O)CN2CCN(c3ccc(OC)cc3)CC2)cc1 | -10% | · | -28 | 10% | -15% | 6%
Cc1ccc(-n2c(SCC(=O)Nc3cccc(S(N)(=O)=O)c3)nc3ccccc32)cc1 | 18µM* | ? | 27 | ? | ? | -3%
CN1CCN(c2ccc(S(=O)(=O)N3CCOCC3)cc2NC(=O)COc2ccc(C#N)cc2)CC1 | -10% | · | ? | 0% | 0% | -4%
Cc1nc2c(sc(=S)n2Cc2ccco2)c(=O)n1CC(=O)Nc1ccc(F)cc1 | ? | 12% | -9 | 6% | ? | 5%
O=C(CCNC(=O)c1ccco1)Nc1ccccc1OC(F)F | 5% | 9% | 42 | 0% | 5% | 17%
CCOC(=O)Cc1[nH]nc2c1C(C1C=CCCC1)C(C#N)=C(N)O2 (centres undefined) | ? | ? | -90* | 21µM* | 23µM* | ?
CC1CCN(CC(O)COC2CC(C)CCC2C(C)C)CC1 (centres undefined) | ? | -16% | 0 | -22% | 16µM* | ?
COc1cc(C#N)ccc1OCC(=O)N1CCc2ccccc2C1 | 12% | 7% | -12 | 14% | -17% | 9%
CC1(C)OC(c2ccccc2)=C/C(=C\C=N\NC(=O)c2ccncc2)O1 | ? | ? | 18 | ? | ? | ?
CCC(=O)N1CCCC(C)(C(=O)Nc2nccc3cccnc23)C1 (centres undefined) | -22% | · | 7 | 1% | -6% | 25%
COc1cc(OC)cc(C(=O)N2c3ccc(F)cc3CCC2C)c1 (centres undefined) | 10µM* | ? | -1 | 0% | 12µM* | 0%
COc1ccc2c(c1)sc(=N)n2C | 18µM* | -5% | 6 | -16% | 18µM* | 12%
Cc1ccc(NC(=O)c2ccc(OC(=O)COc3ccc(Cl)cc3C)cc2)cc1 | 3% | ? | -7 | 11% | 11% | 13%
CCOc1ccc2nc3cc(N=Nc4ccc(N)nc4N)ccc3c(N)c2c1 | 5.8µM* | · | 38 | 19% | 2.6µM* | 8%
Cc1ccc2c(=O)cc(CSc3nnc(-c4ccccc4)n3C)[nH]c2c1C | -17% | · | · | · | -22% | ·
Cc1cc(C)c2c(CC(=O)Nc3cc(C(F)(F)F)ccc3Cl)coc2c1 | -19% | · | · | · | ? | ·
CC(=O)N1CCN(C(=O)c2ccc(Cl)c(S(=O)(=O)N3CCCCCC3)c2)CC1 | 0% | -1% | 10 | -11% | -3% | 25%
Cc1ccc2c(c1)C(=C(C#N)C#N)CCN2 | -27% | · | 4 | 2% | ? | -1%
CC(C)CC[n+]1ccccc1/C=C/c1ccc(N(C)C)cc1 | 0.018µM* | ? | -95* | 23µM* | 0.026µM* | ?
